Source: PubChem
CBX7 AlphaScr – inhibitors of human CBX7 binding to H3K27me3 peptide. O95931. AlphaScreen His6-CBX7 / biotin-H3K27me3 peptide binding; hits give low values. normalised signal (fraction of DMSO) (test concentration not listed). 1.1% of 66,000 active. AID 1224903; in the data active means normalised signal below about 0.5
Target sequence (O95931 whole entry, looked up): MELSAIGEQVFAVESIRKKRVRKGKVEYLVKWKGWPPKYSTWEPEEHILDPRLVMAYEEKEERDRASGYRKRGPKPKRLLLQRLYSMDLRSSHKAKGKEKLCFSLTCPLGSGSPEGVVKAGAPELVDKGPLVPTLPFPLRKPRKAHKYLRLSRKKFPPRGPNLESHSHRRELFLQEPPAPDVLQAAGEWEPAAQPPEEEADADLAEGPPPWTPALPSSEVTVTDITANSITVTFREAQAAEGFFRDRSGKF
The depositor's hits bear a star. The sample as a whole holds a higher share of hits than the screen did.

SMILES | CBX7 AlphaScr
Cc1c(Cl)cccc1Nc1nc(-c2ccccn2)cs1 | 0.47*
CCC1CCCCN1S(=O)(=O)c1ccc(NC(=O)c2oc3ccccc3c2C)cc1 (stereo not given) | 0.93
Cc1ccccc1NC(=O)c1nc[nH]c1C(=O)Nc1ccccc1C | 0.74
COc1ccc(Nc2ncc(C(=O)N3CCCC3)c3ccccc23)cc1 | 1.2
COc1ccc(C(=O)c2cn(Cc3ccc(F)cc3)c3ccccc3c2=O)cc1 | 0.74
CCCCN(C)S(=O)(=O)c1ccc(C(=O)Nc2nnc(-c3ccc(OC)cc3OC)o2)cc1 | 0.97
CCCCCCOc1ccc(C(=O)Nc2ccccn2)cc1 | 1.1
Clc1ccc(OCCCn2c(/C=C/c3ccccc3)nc3ccccc32)cc1 | 1.4
Clc1ccccc1Cc1noc(-c2cccs2)n1 | 0.88
COC(=O)c1c[nH]n2c(NC3CCCCCC3)c(-c3ccc(F)cc3)nc12 | 0.45*
Cc1cc(N2CCCCC2)nc2ccc(NC(=O)CCC(=O)N3CCC(Cc4ccccc4)CC3)cc12 | 0.53
CC1CCN(C(=O)c2cnn(-c3ccccc3)c2NC(=O)c2cccc(F)c2)CC1 | 0.81
CCC(=O)Nc1nc(C)c(-c2csc(Nc3cccc(C(=O)O)c3)n2)s1 | 0.97
COc1ccccc1-c1nnc(NC(=O)c2ccc(S(=O)(=O)N(C)C)cc2)o1 | 0.036*
Cc1ccccc1Cc1c(C)nc2c(C(=O)NCCC(C)C)cnn2c1C | 0.9
COc1ccc(NC(=O)C(Cc2ccccc2)NS(=O)(=O)c2cccc3cccnc23)cc1 (stereo not given) | 1
CCn1c(C(=O)NC2CCCc3ccccc32)cc2sc(Cl)cc21 (stereo not given) | 1.1
O=C(O)c1ccc(NCc2ccccc2Cl)c(S(=O)(=O)Nc2cccc(C(F)(F)F)c2)c1 | 0.95
O=C(CC(Sc1cccc2cccnc12)c1ccc(OC(F)F)cc1)c1ccco1 (stereo not given) | 0.0051*
Cc1cccc(NC(=O)C(Cc2ccccc2)NS(=O)(=O)c2cccc3cccnc23)c1 (stereo not given) | 0.89
CSc1nnc(Cc2cc(=O)[nH]c(=O)[nH]2)n1-c1ccc(Cl)cc1 | 1
Cc1ccc(S(=O)(=O)c2cn(CC(=O)Nc3ccc(Cl)cc3)c3ccc(C)cc3c2=O)cc1 | 0.81
Cc1ccc(CN2C(=O)C(C)(C)Nc3ccccc32)c(C)c1 | 0.94
CCC1Oc2ccc(C)cc2N(CC(=O)NCCN2CCC(Cc3ccccc3)CC2)C1=O (stereo not given) | 0.97
COc1ccc(OC)c(NC(=O)Cn2cnc3sc(C)c(C)c3c2=O)c1 | 1
SMILES | CBX7 AlphaScr
COc1ccccc1-n1c2c(cc(C(=O)N3CCC(C)CC3)c1=O)C(=O)CC(C)(C)C2 | 1
CCN(Cc1ccccc1)S(=O)(=O)c1ccc(C(=O)Nc2nnc(C)o2)cc1 | 0.0031*
CCOC(=O)c1cnc2ccc(Cl)cc2c1Nc1ccc(N2CCOCC2)cc1 | 0.58
CC1CCN(S(=O)(=O)c2ccc(C(=O)Nc3nc(-c4ccccn4)cs3)cc2)CC1 | 0.96
CCC(=C(c1ccc(OC)cc1)c1ccc(OC)cc1)c1cn(CC(O)CN2CCOCC2)c2ccccc12 (stereo not given) | 0.41*
Cc1[nH]c2ccccc2c(=O)c1CN1CCC(C)CC1 | 1.1
Cc1ccc(NC(=O)c2c(O)c3ccccc3[nH]c2=O)cc1 | 0.97
COC(=O)c1c[nH]n2c(NC3CCCCC3)c(-c3cccc(C)c3)nc12 | 0.51
O=C(c1ccc2c(c1)N(Cc1ccccc1)CCS2)N1CCc2ccccc21 | 0.81
CCOC(=O)N1CCN(C(=O)C2CCCN(c3nc4ccc(OCC)cc4s3)C2)CC1 (stereo not given) | 0.95
CCn1c(C(=O)N2CCC(C(=O)N3CCN(c4cccc(C)c4)C(C)C3)CC2)cc2sccc21 (stereo not given) | 0.44*
CCOc1ccc(-c2cc(C(=O)NCCN(CC)c3ccccc3)c3ccccc3n2)cc1 | 0.94
COc1ccc(Cl)cc1C(=O)NCCc1cc2ccc(C)c(C)c2[nH]c1=O | 1
Cc1nc2cc(C(=O)NCCc3ccccc3)ccc2n1-c1cccc(F)c1 | 1
COc1c(-c2cc(-c3ccccc3)n[nH]2)c(O)c(OC)c2occc12 | 0.65
O=C(CCN1C(=O)COc2ccccc21)NCc1ccccn1 | 0.16*
COc1cc(OC)cc(-c2nnc(NC(=O)c3ccc(S(=O)(=O)N(C)Cc4ccccc4)cc3)o2)c1 | 0.076*
CCN1CCN(c2oc(COc3ccc(Cl)cc3)nc2C#N)CC1 | 0.72
CCCOc1cccc(-c2cc(C(=O)O)c3ccccc3n2)c1 | 1.1
CCCCN(C)S(=O)(=O)c1ccc(C(=O)Nc2nnc(-c3ccc(Cl)s3)o2)cc1 | 0.98
COCCN(CCOC)S(=O)(=O)c1ccc(C(=O)Nc2nnc(C)o2)cc1 | 0.0057*
Cc1cc(C)c(-c2csc(NC(=O)c3cccc(C(F)(F)F)c3)n2)c(C)c1 | 1.1
O=C1CN(S(=O)(=O)c2ccc3c(c2)CCN3C(=O)C2CCC2)CC(=O)N1CCc1ccccc1 | 0.99
CC(Oc1ccc(Br)cc1)n1cncn1 (stereo not given) | 1
O=C(NC1CC1)c1ccc2c(c1)N(Cc1ccc(Cl)cc1)C(=O)c1ccccc1S2 | 1
SMILES | CBX7 AlphaScr
CCc1cc(-c2n[nH]c(C)c2Oc2ccccc2)c(O)cc1O | 0.41*
O=C(NCCCN1CCN(c2cccc(Cl)c2)CC1)C1CCN(S(=O)(=O)c2cnc[nH]2)CC1 | 0.95
O=C(c1ccc2c(c1)N(Cc1ccccc1)CCS2)N1CCN(Cc2ccccc2)CC1 | 0.37*
Cc1cccc(CN2C(=O)c3ccccc3Sc3ccc(C(=O)NC4CC4)cc32)c1 | 1
Fc1ccc(Cc2nnc(Cc3ccccc3)o2)cc1 | 0.98
COc1ccc(OCC(O)CN2CCCCC2)cc1 (stereo not given) | 1
CCCNC(=O)C1CCCN(c2nc3ccc(OCC)cc3s2)C1 (stereo not given) | 0.96
NC(=O)c1nnn(-c2nonc2N)c1CSc1nc2ccccc2o1 | 0.73
COc1ccc(NC(=O)c2cnn(-c3ccccc3)c2NC(=O)c2cccc(F)c2)cc1 | 0.91
CCOc1ccc2nc(N3CCC(C(=O)N4CCN(c5cc(C)ccc5C)CC4)CC3)sc2c1 | 0.84
Cc1[nH]c2ccc(OCc3ccccc3)cc2c1CCNC(=O)c1ccnn1C | 0.48*
O=C(Nc1ccc(Br)cc1)c1ccccc1C(=O)c1ncc[nH]1 | 1.1
COc1ccc(NS(=O)(=O)c2ccc3c(c2)CCN3C(=O)C2CC2)cc1Cl | 0.91
O=C(C1CCN(c2nc3ccccc3[nH]2)CC1)N1CCCCC1 | 0.8
Cn1cnc2cc(NCc3cccc(Br)c3)ccc21 | 0.85
O=C(CN1CCCCC1)Nc1c2c(nc3c1CCC3)CCCC2 | 0.45*
CC1(C)CC(=O)C2=C(C1)N(c1ccccc1F)C(=O)CC2c1ccsc1 (stereo not given) | 1.4
CC(C)Cc1ccc(-c2csc(Nc3ccc(Oc4ccccc4)cc3)n2)cc1 | 0.49*
c1cnc2c(SCC3CCOCO3)cccc2c1 (stereo not given) | 1.1
CCOc1ccc(CCNC(=O)CCCc2cn(C)c3ccccc23)cc1OCC | 1
CN(C)CCNC(=O)C1CCC(=O)N1Cc1ccccc1Cl (stereo not given) | 1
Cc1ccc(Cl)cc1NC(=O)CC1Oc2ccccc2NC1=O (stereo not given) | 0.94
Cc1ccc(-c2nnc(Nc3ccc(O)cc3)c3ccccc23)cc1S(=O)(=O)NC(C)(C)C | 0.67
CN(C)CCNC(=O)c1cc(-c2ccncc2)nc2ccccc12 | 1.1
